Active and inactive are the calls of the source.
Legend:
[1] = system: PRMT1 (protein arginine N-methyltransferase 1); experiment: PRMT1 binders on small-molecule microarrays, primary screen, biochemical, small-molecule microarray, 635 nm fluorescence (AID 1088); conditions: small-molecule microarray binding, higher = more signal;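 also: binding of Prmt1 protein to compounds spotted on small-molecule microarray slides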
[2] = yeast growth modulation, basal conditions, primary screen, YJM789 clinical isolate, OD600, 24 h (AID 1089);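 also: growth of clinical yeast isolate S. cerevisiae YJM 789 seeded 1000 cells per well; test concentration not given here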; conditions: S. cerevisiae YJM789 growth, higher = more signal, called active from +8 up or from −8 down
[3] = fission yeast growth modulation, primary screen, strain 972, OD600, 24 h, no modulator (AID 1090);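 also: basal condition with compound alone and no growth modifier present; test concentration not given here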; conditions: S. pombe 972 growth, higher = more signal, called active from +8 up or from −8 down
[4] = S. cerevisiae growth modulation with rapamycin, primary screen, strain BY4716, OD600, 96 h (AID 1091); conditions: higher = more signal, called active from +8 up or from −8 down; also: test concentration not given here
[5] = biological target: Torsin-1A-interacting protein 2 (Homo sapiens) (UniProt Q8NFQ8); experiment: LULL1 binders on small-molecule microarray, primary screen, cell lysate, human LULL1 lysate, 635/667 nm fluorescence (AID 1092); conditions: hLULL1 lysate binding, 635 nm fluorescence, higher = more signal;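 also: probe is lysate of COS7 cells overexpressing human LULL1; score merges per-feature 667 nm fluorescence with signal-to-noise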
[6] = E. coli growth modulation, two-sided OD650, primary screen, E. coli filamentation project, strain DRC41, 24 h (AID 1093); conditions: OD650, 24 h, higher = more signal, called active from +8 up or from −8 down;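 also: MC1000 strain lacking acrAB efflux and sulA so SOS filamentation is blocked; test concentration not given here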
[7] = small-molecule microarray binders of probe aLefty2, primary screen, biochemical, biotinylated probe, 635/667 nm fluorescence (AID 1094); conditions: higher = more signal;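 also: score merges spot fluorescence near 667 nm with spot signal-to-noise ratio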
[8] = system: Noggin (protein binding on small-molecule microarray); experiment: Noggin binders on small-molecule microarray, primary screen, biochemical, 635/667 nm fluorescence (AID 1095); conditions: 635 nm fluorescence, higher = more signal;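 also: score merges 667 nm feature fluorescence with signal to noise over triplicate slides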
[9] = biological target: Neurogenic locus notch homolog protein 3 (Homo sapiens) (UniProt Q9UM47); experiment: NOTCH3 binders on small-molecule microarray, primary screen, biochemical, 635/667 nm fluorescence (AID 1096); conditions: NOTCH3 binding, 635 nm fluorescence, higher = more signal
[10] = small-molecule microarray binders of probe aEGFR, primary screen, biochemical, biotinylated probe, 635/667 nm fluorescence (AID 1097); conditions: higher = more signal;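 also: probe is a biotinylated anti-EGFR antibody binding compounds printed on slides; score combines fluorescence near 667 nm and signal to noise of each spot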

Neurogenic locus notch homolog protein 3 (Homo sapiens), sequence (Q9UM47 whole entry, looked up): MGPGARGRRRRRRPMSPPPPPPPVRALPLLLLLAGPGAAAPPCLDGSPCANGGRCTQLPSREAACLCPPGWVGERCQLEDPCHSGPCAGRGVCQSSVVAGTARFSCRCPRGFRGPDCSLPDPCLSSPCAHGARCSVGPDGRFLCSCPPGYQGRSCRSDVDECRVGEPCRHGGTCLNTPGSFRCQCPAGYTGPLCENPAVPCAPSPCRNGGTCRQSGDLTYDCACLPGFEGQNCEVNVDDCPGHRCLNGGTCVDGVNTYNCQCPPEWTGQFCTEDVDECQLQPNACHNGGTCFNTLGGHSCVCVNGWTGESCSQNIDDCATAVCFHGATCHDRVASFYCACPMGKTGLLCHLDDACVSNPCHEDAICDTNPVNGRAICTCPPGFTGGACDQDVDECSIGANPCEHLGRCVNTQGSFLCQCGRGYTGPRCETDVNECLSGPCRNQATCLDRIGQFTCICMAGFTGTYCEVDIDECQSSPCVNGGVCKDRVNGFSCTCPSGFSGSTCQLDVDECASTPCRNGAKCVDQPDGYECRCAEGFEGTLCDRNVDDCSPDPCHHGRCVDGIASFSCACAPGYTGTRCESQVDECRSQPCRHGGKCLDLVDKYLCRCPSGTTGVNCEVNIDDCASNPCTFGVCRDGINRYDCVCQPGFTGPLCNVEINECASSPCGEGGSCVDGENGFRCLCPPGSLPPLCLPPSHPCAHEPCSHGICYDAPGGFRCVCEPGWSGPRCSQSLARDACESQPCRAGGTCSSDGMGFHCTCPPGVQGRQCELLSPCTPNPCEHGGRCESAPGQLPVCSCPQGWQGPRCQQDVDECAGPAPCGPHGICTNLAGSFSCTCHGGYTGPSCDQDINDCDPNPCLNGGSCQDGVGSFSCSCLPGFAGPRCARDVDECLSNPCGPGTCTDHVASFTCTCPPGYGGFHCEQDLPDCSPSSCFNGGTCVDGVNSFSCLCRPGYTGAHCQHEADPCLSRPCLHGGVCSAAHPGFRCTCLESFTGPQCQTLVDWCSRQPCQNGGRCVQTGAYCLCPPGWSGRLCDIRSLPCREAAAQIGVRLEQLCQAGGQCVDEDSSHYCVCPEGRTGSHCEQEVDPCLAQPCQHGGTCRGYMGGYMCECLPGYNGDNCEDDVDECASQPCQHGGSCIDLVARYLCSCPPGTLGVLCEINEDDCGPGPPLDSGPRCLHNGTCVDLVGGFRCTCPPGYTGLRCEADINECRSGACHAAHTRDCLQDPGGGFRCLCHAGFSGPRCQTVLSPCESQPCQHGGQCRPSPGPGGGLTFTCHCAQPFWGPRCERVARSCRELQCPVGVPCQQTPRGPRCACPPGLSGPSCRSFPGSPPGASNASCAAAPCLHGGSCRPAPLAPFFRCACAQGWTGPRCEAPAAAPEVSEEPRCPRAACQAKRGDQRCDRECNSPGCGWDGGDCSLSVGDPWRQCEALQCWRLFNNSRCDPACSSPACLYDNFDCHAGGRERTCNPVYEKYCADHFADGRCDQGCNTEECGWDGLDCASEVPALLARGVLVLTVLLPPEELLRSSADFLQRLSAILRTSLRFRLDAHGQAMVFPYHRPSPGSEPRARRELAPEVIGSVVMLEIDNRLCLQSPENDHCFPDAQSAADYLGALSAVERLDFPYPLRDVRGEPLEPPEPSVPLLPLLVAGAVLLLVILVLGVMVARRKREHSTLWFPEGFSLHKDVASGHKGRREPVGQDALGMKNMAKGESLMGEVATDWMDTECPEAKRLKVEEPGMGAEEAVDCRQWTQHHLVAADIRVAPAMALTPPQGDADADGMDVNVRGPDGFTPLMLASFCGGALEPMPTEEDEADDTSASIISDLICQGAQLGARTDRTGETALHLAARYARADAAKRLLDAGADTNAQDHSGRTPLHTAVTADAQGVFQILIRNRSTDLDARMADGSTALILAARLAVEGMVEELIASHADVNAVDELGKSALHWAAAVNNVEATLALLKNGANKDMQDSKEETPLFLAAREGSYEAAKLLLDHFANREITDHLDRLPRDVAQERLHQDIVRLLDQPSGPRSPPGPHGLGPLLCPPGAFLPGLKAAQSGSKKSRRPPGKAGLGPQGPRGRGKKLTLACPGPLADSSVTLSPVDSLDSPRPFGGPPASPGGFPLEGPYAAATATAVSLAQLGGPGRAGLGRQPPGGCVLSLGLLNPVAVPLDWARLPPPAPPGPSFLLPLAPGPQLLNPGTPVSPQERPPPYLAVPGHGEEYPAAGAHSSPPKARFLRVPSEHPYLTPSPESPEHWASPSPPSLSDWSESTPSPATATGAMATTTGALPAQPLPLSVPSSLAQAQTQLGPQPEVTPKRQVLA
Torsin-1A-interacting protein 2 (Homo sapiens), sequence (Q8NFQ8 whole entry, looked up): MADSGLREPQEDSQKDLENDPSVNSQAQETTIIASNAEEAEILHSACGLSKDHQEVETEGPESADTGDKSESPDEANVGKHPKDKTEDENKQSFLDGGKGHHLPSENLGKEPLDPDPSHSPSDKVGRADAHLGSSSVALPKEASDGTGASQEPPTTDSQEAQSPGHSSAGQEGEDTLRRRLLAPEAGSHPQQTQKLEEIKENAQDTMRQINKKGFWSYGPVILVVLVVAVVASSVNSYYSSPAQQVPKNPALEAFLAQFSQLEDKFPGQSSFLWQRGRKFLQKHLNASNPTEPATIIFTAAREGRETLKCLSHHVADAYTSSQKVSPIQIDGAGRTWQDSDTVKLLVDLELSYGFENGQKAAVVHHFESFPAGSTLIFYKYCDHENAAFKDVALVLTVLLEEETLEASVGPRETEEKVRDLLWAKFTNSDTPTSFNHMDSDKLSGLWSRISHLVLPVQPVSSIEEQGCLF

SMILES | composite z-score [1] | z-score [2] | z-score [3] | z-score [4] | composite z-score [5] | z-score [6] | composite z-score [7] | composite z-score [8] | composite z-score [9] | composite z-score [10]
C=CCN1Cc2ccccc2C[C@@]2(COC(c3ccc(OCCCO)cc3)=N2)C1=O | 1.5 | -0.915 (inactive) | -4.77 (inactive) | 0.817 (inactive) | 2.3 | 1.42 (inactive) | 0.247 | 0.34 | 0.454 | 0.052
Oc1ccc2cc[n+](Cc3cccc(OC(F)(F)F)c3)cc2c1 | 0.488 | 0.573 (inactive) | 0.439 (inactive) | 4.58 (inactive) | 1.65 | 0.713 (inactive) | -0.0541 | 1.26 | 0.646 | -0.0177
COc1ccc(C#Cc2ccc3c(c2)[C@]2(C(=O)N3)[C@H](C(=O)N3CCN(c4ncccn4)CC3)[C@H]3C(=O)O[C@H](c4ccccc4)[C@H](c4ccccc4)N3[C@@H]2c2ccc(O)cc2)cc1 | 1.56 | 0.77 (inactive) | 0.86 (inactive) | 1.17 (inactive) | 2.33 | -0.459 (inactive) | 0.0897 | 0.496 | 0.853 | -0.0573
COc1cc2c(cc1O)C(c1ccc(CN3CCCC3)cc1)N(Cc1sc3ccccc3c1Cl)CC2 (stereo not given) | 1.13 | -1.43 (inactive) | -17.7 (active) | -1.1 (inactive) | 1.93 | 0.504 (inactive) | 0.157 | 0.369 | 0.202 | 0.0475
COC(=O)[C@@]1(Cc2ccccc2)[C@H]2c3cc(C(=O)N(C)C)n(Cc4cc(F)c(F)c(F)c4)c3C[C@H]2CN1C(=O)c1ccccc1 | 0.664 | 0.103 (inactive) | 1.52 (inactive) | 0.405 (inactive) | 3.22 | -0.832 (inactive) | 0.461 | 0.137 | 1.04 | 0.218
Cc1c(NC(=O)/C(C#N)=C/C=C/c2ccccc2)c(=O)n(-c2ccccc2)n1C | 0.311 | 0.243 (inactive) | -0.678 (inactive) | 0.561 (inactive) | 0.396 | 1.94 (inactive) | -0.31 | 0.244 | 0.478 | -0.0293
COC(=O)[C@@]1(Cc2ccc(F)cc2)[C@H]2c3cc(C(=O)N(C)C)n(CCc4c[nH]c5ccc(OC)cc45)c3C[C@H]2CN1C(=O)c1ccccc1 | 0.84 | 0.12 (inactive) | -0.331 (inactive) | 0.342 (inactive) | 3.17 | -1.47 (inactive) | 0.809 | -0.682 | 0.0599 | 0.341
C=C(CCCC)/C(=C/C[C@@H](OC(=O)c1ccncc1)c1ccc(CO)o1)c1cc(C(=O)OC)ccc1OC | 1.45 | -0.169 (inactive) | -1.75 (inactive) | -0.331 (inactive) | 2.3 | 0.635 (inactive) | -0.101 | 0.752 | 1.07 | 0.107
COc1ccc([Si](C)(C)[C@H]2[C@H](CC(=O)N3CCC[C@H]3CO)O[C@@]3(C(=O)N(c4ccccc4)c4ccccc43)[C@@H]2C)cc1 | 0.258 | -1.85 (inactive) | -0.841 (inactive) | -1.27 (inactive) | 0.958 | 2.45 (inactive) | -0.0651 | 0.285 | 0.125 | -0.15
C=CCCN(CC#C[C@H]1Oc2ccccc2S(=O)(=O)N2CCC[C@@H]12)S(=O)(=O)c1ccc(C)cc1 | 0.514 | 1.15 (inactive) | -1.7 (inactive) | 0.965 (inactive) | 0.974 | -1.59 (inactive) | -0.139 | 0.264 | 0.18 | -0.145
CCCCCCC#C[Si](O[C@H](c1ccccc1)c1cn([C@H](C)c2ccccc2)nn1)(C(C)C)C(C)C | 0.789 | -0.285 (inactive) | 0.994 (inactive) | -0.0401 (inactive) | 0.828 | 1.33 (inactive) | -0.211 | 0.476 | 0.579 | -0.099
C=CCOC(=O)[C@@H]1[C@H]2C(=O)O[C@H](c3ccccc3)[C@H](c3ccccc3)N2[C@H](c2ccc(OCCOC(=O)[C@H]3C[C@H]4C(=O)N[C@@H](Cc5ccccc5)C(=O)N4[C@H]3c3ccc(O)cc3)cc2)[C@@]12C(=O)Nc1ccc(I)cc12 | 1.54 | 2.61 (inactive) | -1.76 (inactive) | 0.88 (inactive) | 1.83 | -1.96 (inactive) | -0.0879 | 0.906 | 1.09 | 0.128
CC1CC/C=C\[C@H]2OC34C=CCN(Cn5nnc6ccccc65)C(=O)[C@H]3N(CCCO)C(=O)[C@@H]4C2C(=O)O1 (stereo not given in full) | -0.749 | 0.175 (inactive) | -0.463 (inactive) | 0.203 (inactive) | 0.389 | 1.82 (inactive) | -0.0499 | -0.511 | 0.0174 | -0.192
C=CC[C@@]1(C(=O)OC)N=C(c2ccc(OCCCO)cc2)O[C@@H]1c1ccccc1CN=[N+]=[N-] | 1.3 | -3.29 (inactive) | -4.42 (inactive) | 6.32 (inactive) | 1.41 | 1.21 (inactive) | 0.0427 | 0.744 | -0.159 | -0.0531
O=C1C2C=CC(C(O)c3ccc(-c4ccccc4)s3)N(Nc3ccccc3F)C2C(=O)N1c1ccccc1 (stereo not given) | 1.33 | 0.264 (inactive) | 0.167 (inactive) | 1.58 (inactive) | 2.85 | -1.82 (inactive) | 0.207 | -0.243 | 1.02 | 0.232
O=C1C[C@@](C(=O)O)(c2ccc([N+](=O)[O-])cc2)[C@@H](c2ccc(CO)cc2I)N1C1CCCCC1 | 0.222 | -1.09 (inactive) | -6.54 (inactive) | 0.173 (inactive) | 2.54 | 2.15 (inactive) | 0.0539 | 0.373 | 1.06 | -0.0828
O=P(NCC1(CC2(c3ccccc3)CO2)CC1)(c1ccccc1)c1ccccc1 (stereo not given) | -0.878 | -0.468 (inactive) | 1.08 (inactive) | 0.236 (inactive) | 3.14 | 0.31 (inactive) | -0.132 | -1.44 | -1.19 | -0.207
[N-]=[N+]=NCc1ccccc1[C@@H]1OC(c2ccc(OCCCO)cc2)=N[C@]1(Cc1ccccc1)C(=O)O | 1.54 | 0.452 (inactive) | -1.11 (inactive) | -0.486 (inactive) | 3.2 | 0.652 (inactive) | 0.0769 | -0.0061 | 0.315 | 0.271
O=C1OCCC=C[C@H]2OC34C=CCN(c5ccc6ccccc6c5)C(=O)[C@H]3N(CCCCCCO)C(=O)[C@@H]4C12 (stereo not given in full) | 0.864 | 0.494 (inactive) | -1.55 (inactive) | 0.22 (inactive) | 0.911 | 0.67 (inactive) | -0.087 | -1.63 | -0.228 | -0.178
O=S(=O)(NCCCO)c1ccc(Br)cc1 | 0.607 | -1.72 (inactive) | -1.57 (inactive) | -0.531 (inactive) | 1.18 | 0.707 (inactive) | -0.18 | 0.355 | -0.271 | -0.0363
C=CCN1C(=O)[C@]2(Cc3ccccc31)N=C(c1ccc(OCCCO)cc1)O[C@@H]2c1ccccc1 | 1.33 | -2.2 (inactive) | -4.05 (inactive) | 0.259 (inactive) | 2.76 | -2.56 (inactive) | 0.235 | 0.555 | 0.923 | 0.0786
O=C1O[C@H](c2ccccc2)[C@H](c2ccccc2)N2[C@H]1[C@@H](C(=O)Nc1nc3ccccc3s1)[C@]1(C(=O)Nc3ccc(C#CC4=CCCCC4)cc31)[C@H]2c1ccc(OCCO)cc1 | 1.55 | 1.79 (inactive) | 1.42 (inactive) | 1.54 (inactive) | 3.26 | 0.476 (inactive) | 0.291 | 0.715 | 1.07 | -0.118
O=C1C2C=CC(C(O)c3ccccn3)N(Nc3ccccc3F)C2C(=O)N1c1ccccc1 (stereo not given) | 0.0392 | 0.839 (inactive) | 0.0161 (inactive) | -0.207 (inactive) | 1 | -0.717 (inactive) | -0.0561 | 0.0291 | -0.584 | -0.0581
COCCCNC(=O)[C@@]1(C)c2ccccc2C(=O)N(Cc2ccccc2)[C@H]1c1ccc(CO)cc1 | 1.46 | -0.21 (inactive) | -1.31 (inactive) | -0.0048 (inactive) | 3.43 | -0.336 (inactive) | -0.11 | -0.694 | 0.0118 | -0.168
COC(=O)[C@@]1(Cc2ccc(OC)cc2)[C@H]2c3cc(C(=O)N(C)C)n(CCSCCO)c3C[C@H]2CN1C(=O)c1ccccc1 | 0.359 | -0.526 (inactive) | 0.271 (inactive) | -0.251 (inactive) | 3.53 | -0.209 (inactive) | 0.162 | 0.281 | 1.13 | 0.31
C=CCN1C(=O)[C@]2(COC(c3ccc(OCCCO)cc3)=N2)Cc2ccccc21 | 1.36 | -2.32 (inactive) | -5.3 (inactive) | -1.78 (inactive) | 3.21 | 1.09 (inactive) | 0.0914 | 0.044 | 0.801 | -0.163
C=CCNC(=O)[C@H]1[C@@H]2C(=O)O[C@@H](c3ccccc3)[C@@H](c3ccccc3)N2[C@@H](c2ccc(O)cc2)[C@]12C(=O)Nc1ccc(C#Cc3ccc(OC)cc3)cc12 | 1.49 | -0.209 (inactive) | 1.14 (inactive) | 0.832 (inactive) | 2.86 | -0.451 (inactive) | 0.369 | 0.41 | 1.12 | 0.469
CN1C(=O)C2C(C1=O)C1C=C(c3ccc(CO)cc3)C2C(C2CC2)N1Cc1cc2c(cc1Br)OCO2 (stereo not given) | 1.53 | -3.93 (inactive) | -6.09 (inactive) | 0.385 (inactive) | 3.49 | -0.911 (inactive) | 0.313 | 0.268 | 1.09 | 0.035
CN1C(=O)C2C=CC(C(O)C=Cc3ccc([N+](=O)[O-])cc3)N(N3CCCCC3)C2C1=O (stereo not given) | 1.09 | -0.704 (inactive) | -7.07 (inactive) | -0.476 (inactive) | 2.79 | -1.33 (inactive) | 0.859 | 0.38 | 1.06 | 0.789
